About 83,000 compounds went through this panel and 20% of them were active in at least one assay; those are over-represented in the sample as a whole.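 Step 1: grow cells in 96-well plates. Step 2: add test compound at a single concentration. Step 3: incubate 48 h. Step 4: record percent growth.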 Values without a mark were called inactive. The source made the active and inactive calls. How the source made its calls: active means growth percent below 10; inactive means the rest.
Experiments:
Assay in all cases: NCI-60 one-dose screen, 48 h (100 = growth as untreated, 0 = no growth, -100 = all killed)
Details in all cases: 10 µM unless noted
[1] = system: NCI-H23 lung
[2] = system: NCI-H226 lung
[3] = system: NCI-H322M lung
[4] = system: HOP-62 NSCLC
[5] = system: NCI-H460 lung
[6] = system: HOP-92 NSCLC
[7] = system: NCI-H522 lung
[8] = system: A549/ATCC NSCLC
[9] = system: 786-0 renal
[10] = system: COLO 205 colon

Row | Structure (SMILES) | growth [1] | growth [2] | growth [3] | growth [4] | growth [5] | growth [6] | growth [7] | growth [8] | growth [9] | growth [10]
1 | COc1ccc(C(=O)Cn2c(C(=O)c3ccc(Cl)cc3)nc3ccccc32)cc1 | 78.3% | 87.4% | 89.7% | 81.8% | 86.9% | 59.3% | 14.8% | 68.1% | 64.6% | 111%
2 | Cc1ccc(-c2csc(N(C(=O)N3CCN(c4cc5c(cc4F)c(=O)c(C(=O)O)cn5C4CC4)CC3)c3ccccc3)n2)cc1 | -0.349% (active) | 7.91% (active) | 4.96% (active) | 4.78% (active) | 5.91% (active) | -18% (active) | -0.464% (active) | 13.7% | 4.6% (active) | 8.13% (active)
3 | CCCCC#Cc1c(I)n(C)c(=O)[nH]c1=O | 14.4% | 39.8% | 101% | 93.9% | 103% | -89.7% (active) | -13.4% (active) | 70.9% | 98.2% | -36.8% (active)
4 | O=C1Nc2c(C(=O)O)cccc2/C1=N/c1n[nH]c(=S)s1 | 87.8% | 86.2% | 95.6% | 79.7% | 93.4% | 96.1% | 81.1% | 85.5% | 91.3% | 118%
5 | O=S(=O)(Nc1cc(Sc2cccc3cccnc23)c(O)c2ccccc12)c1ccccc1 | 28.8% | 46.3% | 28.3% | 47.3% | 3.5% (active) | 33.1% | -37.3% (active) | 15.7% | 36.6% | -47.6% (active)
6 | NS(=O)(=O)c1ccc(-c2cc(-c3nnc(SCC(=O)Nc4ccc(C(=O)/C=C/c5ccc(Cl)cc5)cc4)n3-c3ccccc3)c3ccccc3n2)cc1 | 102% | 96.6% | 89.3% | 100% | 97.7% | 93.1% | 89.9% | 95% | 73.4% | 103%
7 | COc1ccc(/C=C/C(c2cc(OC)c(OC)c(OC)c2)n2ccnc2)cc1O (stereo not given) | 55.7% | 88.4% | 45.8% | 47.2% | 16.5% | 30.5% | 24.6% | 29.1% | 34% | 89.8%
8 | C#CCO[C@H]1CC(CC#C)(CC#C)C(=O)[C@@H]2[C@H]1[C@H]1C[C@@H]3[C@@]4(C)CCC[C@@](C)(C(=O)OC)[C@@H]4CC[C@@]23C=C1C(C)C | 73.2% | 88.3% | 104% | 98.7% | 97.8% | 13.6% | -77% (active) | 89.4% | 41.4% | 86.8%
9 | Cc1ccc(C)c2c(C)c(C(=O)Nc3cccc(-n4cccn4)c3)oc12 | 73.1% [50 µM] | 62.1% [50 µM] | 86.5% [50 µM] | 99.4% [50 µM] | 56.4% [50 µM] | 90.8% [50 µM] | 32% [50 µM] | 58.4% [50 µM] | 82.2% [50 µM] | 62.8% [50 µM]
10 | COc1cc2nc3sc(C(=O)Nc4ccc(C(=O)OC(C)C)cc4)c(C(=O)Nc4ccc(Cl)cc4C)n3c(=O)c2cc1OC | 72.1% | 103% | 68.5% | 67.2% | 22.7% | 32.5% | 98.7% | 52% | 53.6% | 45.8%
11 | Nc1nc(N)c2c(n1)NC(c1cccc(Nc3ccnc4cc(C(F)(F)F)ccc34)c1)CC(c1ccccc1)=N2 (stereo not given) | 67.1% | 87.8% | 91.8% | 54.9% | 22.6% | 45% | 28.8% | 41.4% | 67.5% | 30.2%
12 | Cn1cc(-c2nn3cc(-c4cccs4)nc3s2)c2cc(F)ccc21 | 58% | 67% | 50.1% | 28.4% | 8.02% (active) | 39.6% | 5.4% (active) | 37.7% | 49.2% | 22%
13 | CN1C(=O)/C(=C2\SC(=Nc3ccccc3)N(Nc3ccccc3)C2=O)c2ccccc21 | 94.1% | 93.8% | 95.4% | 88.1% | 101% | 100% | 94.5% | 98.6% | 107% | 112%
14 | Cc1ccc2c(=O)cc(C(=O)Nc3sc4c(c3C(=O)NCc3cccnc3)CCCC4)oc2c1C | 101% | 107% | 103% | 104% | 109% | 97.3% | 100% | 98.4% | 108% | 110%
15 | CCCCCCCCCCCCCCCCCCOc1ccccc1CC(=O)NCC[N+]1(C)CCCCC1 | 62.5% | 74.2% | 62.7% | 59% | 41.9% | 19.9% | 32.7% | 51.2% | 74.2% | 23.6%
16 | Cc1c(CC(=S)N2CCOCC2)nnn1-c1cccc(C(F)(F)F)c1 | 107% | 107% | 109% | 101% | 103% | 111% | 89.6% | 107% | 110% | 119%
17 | CC1CCN(C(=O)CCCl)c2ccccc21 (stereo not given) | 90.6% | 105% | 107% | 112% | 101% | 115% | 84.9% | 96.6% | 110% | 111%
18 | COc1cc(OC)c2sc(-c3ccc(-n4cncc4-c4cc(OC)c(OC)c(OC)c4)cc3)nc2c1 | 54.5% | 52.7% | 86.8% | 79.6% | 46.2% | 14.8% | 43.2% | 50.9% | 67.2% | 44.5%
19 | COc1ccccc1C(=O)Nc1cccc(NC(=O)c2ccoc2C)c1 | 47.5% | 70.7% | 59.5% | 49.5% | 13.9% | 47.2% | 13.9% | 28.2% | 32.9% | 39.2%
20 | O=C1/C(=C/c2ccc(F)cc2)CN(C(=O)C(Cl)Cl)C/C1=C\c1ccc(F)cc1 | -48.1% (active) | 0.691% (active) | -63% (active) | -19.1% (active) | -78% (active) | -48% (active) | -58.1% (active) | -31.8% (active) | -56.2% (active) | -70.2% (active)
21 | COc1ccc(C(=O)c2cc3c(N)c(C(=O)Nc4ccccc4)sc3nc2C)cc1 | 36.1% | 65.3% | 63% | 44.8% | 6.22% (active) | 82.2% | 9.62% (active) | 31.1% | 46.4% | 7.64% (active)
22 | O=C1/C(=C/c2ccccc2F)CN(C(=O)C(Cl)Cl)C/C1=C\c1ccccc1F | -33.2% (active) | 39.4% | -18.5% (active) | 13.8% | -74.2% (active) | -27.9% (active) | -49.8% (active) | -2.28% (active) | -71.9% (active) | -57.6% (active)
23 | CC1(C)N=C(N)N=C(N)N1c1ccc(CCCCc2ccccc2)c(Cl)c1 | 6.38% (active) | 34.7% | 31.6% | 21.7% | 4.96% (active) | 19.3% | -6.62% (active) | 15.9% | 16.3% | -75.8% (active)
24 | C#CCNC(=O)[C@]1(C)CCC[C@@]2(C)[C@H]1CC=C1C=C(C(C)C)CC[C@@H]12 | 100% | 97.6% | 100% | 98.7% | 106% | 109% | 96.2% | 97.6% | 96.8% | 115%
25 | O=C(CCSc1nnc2n(Cc3ccccc3)c(=O)c3c4c(sc3n12)CCCC4)N1CCN(c2ccccc2)CC1 | 102% | 100% | 99.8% | 103% | 102% | 94% | 104% | 104% | 102% | 102%

— PubChem BioAssay (NCI)
